Source: ChEMBL document CHEMBL4513216, “Probing the Open Global Health Chemical Diversity Library for Multistage-Active Starting Points for Next-Generation Antimalarials” (ACS Infect Dis, 2020)
Hit rate of the full screen: of about 69,000 compounds, about 8,600 (12%) showed an effect of 50% or more. The entries come from a sample that favours strong results as a whole.

Tested on: Plasmodium berghei
Assay: Screen against P. berghei liver stage (PbLuc), transformed with Luciferase, at 10uM
Type: functional, HepG2
Details: tested at 10 uM

| Structure (SMILES) | INHIBITION |
| --- | --- |
| COc1ccccc1OCCNCc1c(C)nn(C)c1N(C)C | -11.98% |
| Cc1nn(C)c(Oc2cccc(F)c2)c1NC(=O)C1CCCO1 (stereo unspecified) | 29.8% |
| O=C(NCCNc1cc(N2CCCC2)cnn1)Nc1ccccc1F | 53.8% |
| O=C(NCC(F)(F)F)c1ccc(-c2ccco2)[nH]c1=O | 14.4% |
| CCn1nnc2c1C(COC)CN(Cc1ccco1)C2 (stereo unspecified) | -30.1% |
| CCc1nc(CCNC(=O)Nc2ccc(C(=O)NC)cc2)cs1 | 57.7% |
| c1ccc(-c2nc(CCNC3CCOC4(CCOCC4)C3)no2)cc1 (stereo unspecified) | -6.34% |
| COc1cccc(COc2nc(C(C)C)no2)c1 | 17.4% |
| c1ccc(Cc2nnc(CN3CCc4cncnc4C3)o2)cc1 | -31.3% |
| COc1c(CNCC(O)c2ccccc2)c(C(C)C)nn1C (stereo unspecified) | 3.73% |
| COc1ccc(CNC(=O)NCCCNS(C)(=O)=O)cc1OC | 33.8% |
| CCCc1nnc(NC(C)c2ccc(F)cc2)o1 (stereo unspecified) | 8.48% |
| Cn1nc(C2CCCN2)c2c(C(=O)NC3CC3)cc(C3CC3)nc21 (stereo unspecified) | 40% |
| CC(C)N(CCNc1nc(C2CCCC2)nc2c1cnn2C)C(C)C | 81.1% |
| O=C(O)CCCC(=O)NCC1(O)CCN(c2ccnc3cccnc23)C1 (stereo unspecified) | 17.25% |
| c1cnc(N2CCO[C@H]3CN(Cc4cc[nH]n4)C[C@H]32)cn1 | -15.3% |
| CC(=O)c1cccc(OCCCC(=O)N(C)Cc2ccccn2)c1 | 3.47% |
| CC(=O)N1CCCC1c1cc(N2CCN(CC3CC3)CC2)cc(C)n1 (stereo unspecified) | 45.6% |
| CCc1ccc(C(=O)N2C[C@@H]3COC[C@@H](C(=O)NC)[C@@H]3C2)cc1 | 6.83% |

| Structure (SMILES) | INHIBITION |
| --- | --- |
| COCC(=O)N1CCCC2(CCN(CCN3CCCC3)CC2)C1 | -12.1% |
| O=C1[C@H]2CN(C3CCOCC3)C[C@H]2CN1Cc1cccc(F)c1 | 1.48% |
| CC[C@H]1N(Cc2ccco2)CCC[C@]12CCC(=O)N2C | 1.34% |
| Cc1ncsc1C(=O)N(Cc1cccs1)C1CC1 | 6.25% |
| CC(=O)c1c(C)nn(S(=O)(=O)c2ccc(Cl)cc2)c1C | -16.6% |
| Cn1ccc(C(=O)NC2CCC23CCN(C(=O)N2CCCC2)CC3)c1 (stereo unspecified) | 20.5% |
| CC(C)CS(=O)(=O)CC(=O)NC(C)c1nnc2n1CCC2 (stereo unspecified) | 31.3% |
| Cn1cc(N2CCC3(CCCN(Cc4ccoc4)C3)C2=O)cn1 (stereo unspecified) | -2.72% |
| Cc1cccc(CN2C(=O)CC[C@@H]3[C@H]2CCN3CC2CCOCC2)n1 | 38.1% |
| Cc1cccc(Nc2nccnc2C2CCCN2CC(=O)N(C)C)n1 (stereo unspecified) | 46.1% |
| CCCOC(C)C(=O)NCc1cc2n(n1)CCCN(C1CCCCC1)C2 (stereo unspecified) | 14.8% |
| Cn1ccnc1C1CCCN(C(=O)c2cc(F)cc(F)c2)C1 (stereo unspecified) | 48.2% |
| COCCc1noc(-c2cc(Cl)c3c(c2)OCCCO3)n1 | -119% |
| CCN1CCOCC12CCN(C(=O)C1CCC1)CC2 | -22.1% |
| Cn1ccnc1CN1CCC2(CC1)CN(Cc1cccnc1)C(=O)CO2 | 57.4% |
| O=C(NCC1Cn2nnc(-c3ccoc3)c2CO1)c1ccc[nH]1 (stereo unspecified) | 27.4% |
| CCOC(=O)[C@]12CCCN(Cc3cccs3)C[C@H]1CN(CCOC)C2 | 33.5% |
| Cc1nnc(C2CCN(C(=O)c3ccc4[nH]ccc4c3)CC2)s1 | -5.64% |
| CC(C)=CCC1(C(=O)O)CCCN(c2ccnc(C)n2)C1 (stereo unspecified) | 47.4% |

| Structure (SMILES) | INHIBITION |
| --- | --- |
| CC(C)Oc1ncc(C(=O)N2CCCC(C(=O)O)C2)cc1Cl (stereo unspecified) | 23.3% |
| CCN1CCCC(O)(c2nc(C)c(CCOc3ccc(F)cc3)s2)CC1 (stereo unspecified) | 59.3% |
| NC(=O)C1CCCN1Cc1cccc(NC(=O)c2ccc(Cl)cc2F)c1 (stereo unspecified) | 44% |
| CC(C)CCN1C[C@H]2CCN(C(=O)NC3CCCC3)CC[C@H]2S1(=O)=O | 37.1% |
| O=C(NCCc1ccc(Cl)s1)NCc1nnc2n1CCCC2 | 21% |
| Cc1nnc(NC(=O)C(C)n2ncc(Br)c2C)s1 (stereo unspecified) | 50.2% |
| Fc1cnc(N2CCO[C@H]3CN(CC4CCCC4)C[C@H]32)nc1 | -13.3% |
| CCOc1cc(CNC(=O)c2cnn(CC)c2C(F)(F)F)ccn1 | 70.4% |
| Cn1cc(CN2CCc3c(nnn3C)C2COCc2ccccc2)cn1 (stereo unspecified) | -90.3% |
| COc1ccc(CS(=O)(=O)CC(=O)NCC2CC2)cc1F | 19% |
| Cc1ccc2c(c1)N(C(=O)c1cc[nH]c(=O)c1)CC(C)O2 (stereo unspecified) | 19.3% |
| CN(C)C(=O)C1CCC2(CCN(C(=O)Nc3cccc(F)c3)CC2)O1 (stereo unspecified) | 18.6% |
| O=C(c1c[nH]c(=O)[nH]c1=O)N1CCCC(c2cnccn2)C1 (stereo unspecified) | 53% |
| CCN1CCN(Cc2nc(CCc3ccccc3)n[nH]2)CC1 | 56.5% |
| COc1ncccc1CNC(=O)Nc1cc(C)nn1C | 29.7% |
| CCOc1cccc(C(=O)Nc2ccncc2)c1 | 50.3% |
| Cc1ccc(CN2CC(C(=O)Nc3ccccc3)C3(CCOCC3)C2)o1 (stereo unspecified) | -24.9% |
| CCN1CC2(CC1=O)CN(Cc1cccs1)CCN(C(=O)C(C)C)C2 (stereo unspecified) | -9.76% |
